Test results published in PMC4336329 (PLoS ONE, 2015).
The whole screen tested about 310,000 compounds, of which about 14,000 (4.5%) showed an effect of 50% or more. The effect is printed as a negative number. For the sample, strong results were picked, then their nearest neighbours and some compounds at random.

molecular target: human ether-à-go-go-related gene (hERG) potassium channel (human, UniProt Q12809); assay: primary screen, population patch clamp on CHO cells stably expressing hERG; higher = less effect of the substance
Sequence (Q12809 whole entry, looked up): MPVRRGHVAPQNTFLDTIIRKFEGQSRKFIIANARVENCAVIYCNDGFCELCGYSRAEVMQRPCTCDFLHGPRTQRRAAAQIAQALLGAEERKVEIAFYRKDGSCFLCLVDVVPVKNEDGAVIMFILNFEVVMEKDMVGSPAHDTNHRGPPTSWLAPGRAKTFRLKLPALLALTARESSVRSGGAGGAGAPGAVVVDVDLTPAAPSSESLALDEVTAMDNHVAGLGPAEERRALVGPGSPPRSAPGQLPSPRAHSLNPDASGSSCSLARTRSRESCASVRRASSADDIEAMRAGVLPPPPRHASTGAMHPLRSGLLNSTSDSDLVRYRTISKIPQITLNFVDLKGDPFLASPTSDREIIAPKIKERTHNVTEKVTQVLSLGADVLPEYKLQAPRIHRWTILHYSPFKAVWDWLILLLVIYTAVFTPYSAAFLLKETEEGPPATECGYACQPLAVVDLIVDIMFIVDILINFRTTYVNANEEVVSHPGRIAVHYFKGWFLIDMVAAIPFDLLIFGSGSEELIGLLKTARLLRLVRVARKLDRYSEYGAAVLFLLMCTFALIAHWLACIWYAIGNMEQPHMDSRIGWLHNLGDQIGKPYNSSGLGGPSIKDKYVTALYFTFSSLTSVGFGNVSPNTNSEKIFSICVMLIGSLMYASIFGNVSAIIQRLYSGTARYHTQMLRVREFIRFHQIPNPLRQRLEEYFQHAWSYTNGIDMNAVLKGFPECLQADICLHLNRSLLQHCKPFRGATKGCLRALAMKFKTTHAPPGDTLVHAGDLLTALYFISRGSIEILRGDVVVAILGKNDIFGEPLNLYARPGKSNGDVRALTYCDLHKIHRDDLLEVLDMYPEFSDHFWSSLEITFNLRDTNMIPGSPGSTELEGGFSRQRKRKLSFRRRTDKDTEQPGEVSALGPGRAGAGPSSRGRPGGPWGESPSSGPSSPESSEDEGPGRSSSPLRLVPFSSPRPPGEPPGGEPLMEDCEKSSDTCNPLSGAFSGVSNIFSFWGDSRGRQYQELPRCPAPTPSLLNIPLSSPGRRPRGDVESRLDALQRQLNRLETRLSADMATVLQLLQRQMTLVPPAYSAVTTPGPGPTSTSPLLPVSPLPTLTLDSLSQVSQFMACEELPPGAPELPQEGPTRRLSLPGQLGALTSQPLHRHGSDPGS
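Also: peak tail current of the secondary pulse compared with the same well before compound.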

Compound | hERG current change (%, negative = inhibition) at 10uM [%]
Cc1nc2ccccc2c2oc(C(=O)N3CCN(C4CCCCC4)CC3)cc12 | -64.7
CCOc1ccc(OCCSc2nc3ccccc3[nH]2)cc1 | -0.985
Cc1cc(C)c(C)c(OCCOCCN2CCN(C)CC2)c1 | -1.93
CC(NC(=O)N(Cc1ccccc1)Cc1ccc2c(c1)OCO2)(C(F)(F)F)C(F)(F)F | 7.8
CCN(CC)CC(O)Cn1c(-c2cccc(Cl)c2)nc2cc(C)c(C)cc21 (centres unmarked) | -62.8
C=CCn1c2ccccc2c2nnc(SCC(=O)Nc3cc(C)on3)nc21 | -8.39
CN(Cc1ccccc1)C(=O)c1nc2ccccn2c1CNCCn1cccn1 | -32.3
CCOC(=O)Cn1c(Br)nc2c1c(=O)[nH]c(=O)n2C | -58
O=C(Nc1cccc(F)c1)/C(=C\c1cccnc1)NC(=O)c1ccco1 | -22.4
O=C(NC1CCCCC1)c1cc2ccccc2cc1O | -12.7
S=C(Nc1ccc(Cl)cc1)N(CCCN1CCOCC1)Cc1cccs1 | -32.4
Cc1ccccc1NC(=O)C[n+]1cc(-c2ccccc2)n2c1CCC2.[Cl-] | 12.9
Br.C=CCN1CCc2cccc3c2[C@H]1Cc1ccc(O)c(O)c1-3 | -19.3
O=C(CNS(=O)(=O)c1ccccc1)OCC(=O)c1ccc([N+](=O)[O-])cc1 | -3.22
O=c1[nH]c(=O)n(Cc2ccco2)c(O)c1C=NCCCn1ccnc1 | 16.3
O=C(NCCO)c1ccc(-c2nnc(Nc3ccc(O)cc3)c3ccccc23)cc1 | 16.8

Compound | hERG current change (%, negative = inhibition) at 10uM [%]
Cn1c(-c2ccc(Cl)cc2)cnc1NCc1cc2c(cc1[N+](=O)[O-])OCO2.O=C(O)C(=O)O | -62.6
O=[N+]([O-])c1cc(CS(=O)(=O)Oc2ccc(Cl)cc2)c(O)c([N+](=O)[O-])c1 | 15.1
CN1CCN(CCC(=O)N2c3ccccc3Sc3ccc(Cl)cc32)CC1 | -48.9
O=C(NNC(=S)Nc1ccc(Cl)cc1Cl)c1cccnc1 | 8.1
COc1ccc(N2CCN(CC(O)COc3cc(C)ccc3C)CC2)cc1.Cl (centres unmarked) | -33.8
O=C(CC1C(=O)NCCN1Cc1ccoc1)NCCc1ccc(Cl)cc1 (centres unmarked) | -53.7
Cc1nccn1CCN(C)Cc1cn(Cc2ccccc2)nc1-c1ccc2c(c1)OCO2 | -60
COc1ccc(OC)c(-c2c(=O)n(OCc3ccccc3Br)c3ccccc3[n+]2[O-])c1 | 11.5
CSc1ccc(CN2CCC(n3nccc3NC(=O)c3ccccc3C)CC2)cc1 | -75
O=C1C2CCCN2C(c2ccc(Cl)cc2)N1c1ccccn1 (centres unmarked) | -3.03
O=C(CCC(=O)Nc1ccccc1)NNC(=O)C(c1ccccc1)c1ccccc1 | -0.585
CC1CN(CCCOc2ccccc2-c2ccccc2)CC(C)O1.O=C(O)C(=O)O (centres unmarked) | -47.2
COc1cccc(-n2c(SCC(N)=O)nnc2-c2ccncc2)c1 | 16
CCN(c1cccc(C)c1)S(=O)(=O)c1c(C)[nH]c(C)c1C(=O)N1CCCCC1 | 5.45
CCN(CC(=O)NCc1ccc(Cl)cc1)C(=O)c1oc2ccccc2c1C | -54.5
Cc1cccc(-c2ccc3ncnc(NCc4cccs4)c3c2)c1 | -8.55
